Source: PubChem BioAssay (NCATS)
“And” between values parts separate entries of the source, which are not always exact repeats. Equal values may be shown once. Records with an inconclusive call do not appear. A call without a number means that no potency is given here. The source made the active and inactive calls. Unless noted, calls come from the whole dose curve; as a rule, active = well fitted curve in the direction sought with a large enough effect; inconclusive = small, poorly fitted or top-dose-only effect, or another doubt; inactive = no such curve, though single readings can be large; an effect the other way counts as inactive or inconclusive.

Test system: not listed separately
Experiment: Primary qHTS for small molecule stabilizers of the endoplasmic reticulum resident proteome: Secreted ER Calcium Modulated Protein (SERCaMP) assay (AID 1508630)
Conditions: SH-SY5Y GLuc-SERCaMP (Gaussia luciferase released on ER calcium loss) secretion, thapsigargin, luminescence; series mostly up to 38.4 µM
Method in brief: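 The SH-SY5Y reporter protocol was run at 3 concentrations up to 38.3 uM (primary) or 11 concentrations (follow-up): 16 h compound, 100 nM thapsigargin for 4 h, then extracellular luciferase luminescence.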

| SMILES | Potency |
| --- | --- |
| C[C@]12Cc3cn[nH]c3C[C@@H]1CC[C@@H]1[C@H]2CC[C@@]2(C)[C@H]1CC[C@]2(C)O | inactive |
| CCOC(=O)Nc1ccc(NCc2ccc(F)cc2)cc1N | inactive |
| Cc1ccccc1-n1c(Cn2ncc3c(N)ncnc32)nc2cccc(C)c2c1=O | inactive |
| CC(C)NC(C)Cc1ccc(I)cc1 (stereo not given) | inactive |
| O=C1C=CC[C@@H]2[C@H]3CCCN4CCC[C@@H](CN12)[C@@H]34 | inactive |
| CC(=O)Nc1ccc(OC[C@](C)(O)C(=O)Nc2ccc([N+](=O)[O-])c(C(F)(F)F)c2)cc1 | inactive |
| CCNC(=O)C[C@@H]1N=C(c2ccc(Cl)cc2)c2cc(OC)ccc2-n2c(C)nnc21 | inactive |
| COc1cc2cc(c1Cl)N(C)C(=O)C[C@H](OC(=O)C(C)C)[C@]1(C)O[C@H]1[C@H](C)[C@@H]1C[C@@](O)(NC(=O)O1)[C@H](OC)C=CC=C(C)C2 | inactive |
| CSCC[C@@H](NC(=O)[C@@H](Cc1ccccc1)NC(=O)CNC(=O)CNC(=O)[C@@H](N)Cc1ccc(O)cc1)C(=O)O | inactive |
| CC(C)(O)C(=O)Nc1ccc([N+](=O)[O-])c(C(F)(F)F)c1 | inactive |
| O=C1CCC[C@@H]2[C@H]3CCCN4CCC[C@@H](CN12)[C@@H]34 | inactive |
| COC1=CC(C)=C[C@@H](C)[C@@H](O)[C@@H](C)CC(C)=CC=C[C@H](OC)[C@H]([C@@H](C)[C@@H](O)[C@H](C)[C@@]2(O)C[C@@H](O)[C@H](C)[C@@H](C(C)C)O2)OC1=O | inactive |
| c1cc2c(cc1[C@H]1OC[C@H]3[C@H]1CO[C@H]3c1ccc3c(c1)OCO3)OCO2 | inactive |
| CC(C)[C@]12O[C@@H]1[C@@H]1O[C@]13[C@]1(O[C@H]1C[C@@H]1C4=C(CC[C@@]13C)C(=O)OC4)[C@H]2O | inactive |
| CCCCCC[C@H]1C(=O)O[C@H](C)[C@H](NC(=O)c2cccc(NC=O)c2O)C(=O)O[C@@H](C)[C@@H]1OC(=O)CC(C)C | inactive |
| C[C@]12CC[C@H](O)CC1=CC[C@H]1[C@H]3CCC(=O)[C@@]3(C)CC[C@@H]12 | inactive |
| CCOP(=O)(OCC)C(C)NC(=O)N(CCCl)N=O (stereo not given) | inactive |
| c1ccc2sc(C3(N4CCCCC4)CCCCC3)cc2c1 | inactive |
| C#C[C@]1(O)C=C[C@@H]2[C@@H]3CCC4=CC(=O)CC[C@@H]4[C@H]3CC[C@@]21CC | inactive |
| c1ccc(CCCN2CCN(CCOC(c3ccccc3)c3ccccc3)CC2)cc1 | inactive |

Molecular target: Cytochrome P450 2D6 (Homo sapiens) (UniProt P10635)
Experiment: Cytochrome P450 family 2 subfamily D member 6 (CYP2D6) small molecule antagonists: luciferase biochemical (cell-free) qHTS assay (AID 1645840; active = well fitted curve in the direction sought with a large enough effect in the repeat runs; an effect the other way counts as inactive or inconclusive; note: nearly all actives have a fitted effect of over 55% in size; note: potency is the fitted concentration of half-maximal effect)
Conditions: P450-Glo CYP2D6 enzyme, luciferin luminescence, 1 h; series mostly up to 57.4 µM
Method in brief: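 P450-Glo CYP2D6 system: proluciferin substrate converted by enzyme to luciferin, read by luminescence proportional to activity. Enzyme-substrate mix with compound 10 min at room temperature, then NADPH regeneration 1 h before detection reagent.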

Cytochrome P450 2D6 (Homo sapiens), sequence (P10635 whole entry, looked up): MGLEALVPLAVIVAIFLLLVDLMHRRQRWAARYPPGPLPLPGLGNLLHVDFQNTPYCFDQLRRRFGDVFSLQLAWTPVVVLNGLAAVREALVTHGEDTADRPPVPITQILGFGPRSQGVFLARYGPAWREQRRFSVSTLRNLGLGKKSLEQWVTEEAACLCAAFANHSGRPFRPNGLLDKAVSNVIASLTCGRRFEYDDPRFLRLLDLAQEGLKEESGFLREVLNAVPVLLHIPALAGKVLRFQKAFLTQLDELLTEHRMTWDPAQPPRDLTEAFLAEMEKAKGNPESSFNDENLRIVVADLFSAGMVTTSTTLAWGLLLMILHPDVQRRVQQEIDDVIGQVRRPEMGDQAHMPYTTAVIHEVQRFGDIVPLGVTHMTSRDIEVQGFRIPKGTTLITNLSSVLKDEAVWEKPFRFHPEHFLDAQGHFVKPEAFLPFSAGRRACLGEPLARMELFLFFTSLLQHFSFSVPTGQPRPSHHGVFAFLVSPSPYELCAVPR

| SMILES | Potency |
| --- | --- |
| COCC1(CO)C(=O)C2CCN1CC2 (stereo not given) | inactive |
| S=C(SSC(=S)N1CCCCC1)N1CCCCC1 | inactive |
| O=c1[nH]c2ccc(Cl)cc2c(N[C@@H]2CN3CCC2CC3)c1-c1nc2ccccc2[nH]1 | 1.69 µM (active) and 2.39 µM (active) |
| C[C@]12COC(=O)C[C@@H]1CC[C@@H]1[C@H]2CC[C@@]2(C)[C@H]1CC[C@]2(C)O | inactive |
| CCOC(=O)Nc1ccc(NCc2ccc(F)cc2)cc1N | 19 µM (active) |
| Cc1ccccc1-n1c(Cn2ncc3c(N)ncnc32)nc2cccc(C)c2c1=O | inactive |
| CSCC[C@@H](NC(=O)[C@@H](Cc1ccccc1)NC(=O)CNC(=O)CNC(=O)[C@@H](N)Cc1ccc(O)cc1)C(=O)O | inactive |
| O=C(O)c1ccccc1O | inactive |
| COc1ccc(C(c2ccc(OC)cc2)C(Cl)(Cl)Cl)cc1 | inactive |
| O=C(O)c1ccccn1 | inactive |
